PubChem BioAssay (Tox21)
Results filed as inconclusive are left out. Unmarked numbers belong to inactive results. The source made the active and inactive calls. The call rests on the fitted dose curve; in most records, active means well fitted cell-killing curve with a large enough effect in the repeat runs; inconclusive means weak or mixed curves, or effect the other way; inactive means flat fitted curve, though single readings scatter.
On the % scale 0 is the no-effect control and ±100 the full control effect.

Test: qHTS assay to identify small molecule agonists of the androgen receptor (AR) signaling pathway in the presence of an antagonist - cell viability counter screen (AID 1259379); further: nearly all actives have a fitted effect of over 25% in size; further: potency means the concentration at half of the fitted maximal effect;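 on activity change, negative = cytotoxicity: MDA-kb2 human breast cancer cells carrying an MMTV luciferase reporter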
Conditions: MDA-kb2 viability, CellTiter-Fluor, 16 h; series mostly up to 92.4 µM; activity change, negative = cytotoxicity: at the top concentration
Summary of the method: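 A CellTiter-Fluor read-out measured viability of MDA-kb2 reporter cells (MMTV promoter with AR and GR response elements). Treatment: nilutamide 3.0uM final with compounds at 15 concentrations, 16 hr, 37C, 0% CO2.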
For `CCCCCCCC/C=C\CCCCCCCC(=O)OC[C@@H](O)[C@H]1OC[C@H](O)[C@H]1O`, the “activity change, negative = cytotoxicity” value was -7.41%. In the case of `COc1ccc(NS(=O)(=O)c2ccc(N)cc2)nn1`, the “activity change, negative = cytotoxicity” value is reported as 5.27% [at 42.5 µM]. In the case of `CC(C)CCO`, the “activity change, negative = cytotoxicity” value is reported as 0.996%. With `CCS(=O)(=O)CCn1c([N+](=O)[O-])cnc1C` the “activity change, negative = cytotoxicity” value was 6.54% [at 42.5 µM]. With `O=C(O)CCNC(=O)c1ccccc1` the “activity change, negative = cytotoxicity” value was 0.988% [at 42.5 µM]. With `C=C[Si](C)(C)O[Si](C)(C)C=C` the “activity change, negative = cytotoxicity” value was 4.79%. In the case of `Cc1ccccc1C(=O)N1CC/C(=N\OS(=O)(=O)O)c2ccc(Cl)cc21`, the “activity change, negative = cytotoxicity” value is reported as -4.47% [at 42.5 µM]. For `COc1ccc(N=Nc2cc(C)c(N=Nc3ccc(S(=O)(=O)O)cc3)cc2OC)cc1`, the Potency was 48.6 µM (active). With `CCCCCCCC[Si](OCC)(OCC)OCC` the “activity change, negative = cytotoxicity” value was 1.18%. With `CNC(=O)C(c1ccccc1)c1ccccc1` the “activity change, negative = cytotoxicity” value was 1.06%. With `CCCCCN(CCCOC)C(=O)C(CCC(=O)O)NC(=O)c1ccc(Cl)c(Cl)c1` (stereo unspecified) the “activity change, negative = cytotoxicity” value was 0.248% [at 42.5 µM]. With `CCNC(=O)/C=C/c1cccc(Br)c1` the “activity change, negative = cytotoxicity” value was 1.85% [at 42.5 µM]. With `C[C@H](CCC(=O)NCC(=O)O)[C@H]1CC[C@H]2[C@@H]3[C@H](O)C[C@@H]4C[C@H](O)CC[C@]4(C)[C@H]3C[C@H](O)[C@]12C` the “activity change, negative = cytotoxicity” value was -2.34%. With `NC(Cc1c[nH]c2ccccc12)C(=O)O` (stereo unspecified) the “activity change, negative = cytotoxicity” value was 0.665% [at 42.5 µM]. For `O=S(=O)(O)SSS(=O)(=O)O`, the “activity change, negative = cytotoxicity” value was 3.84%. For `NS(=O)(=O)c1ccc(Cl)c(S(N)(=O)=O)c1`, the “activity change, negative = cytotoxicity” value was 1.95% [at 42.5 µM]. For `COC(=O)CCC(=O)O`, the “activity change, negative = cytotoxicity” value was 2.54%. For `CC(C)COC(=O)COc1ccc(Cl)cc1Cl`, the “activity change, negative = cytotoxicity” value was 1.94%. For `C=C(C)[C@@H]1CC[C@@H](C)C[C@@H]1O`, the “activity change, negative = cytotoxicity” value was 2.54%. For `Nc1ccc(S(=O)(=O)Nc2ccccn2)cc1`, the “activity change, negative = cytotoxicity” value was -0.653% [at 42.5 µM]. With `C=CCOC(=O)c1ccc(C(=O)OCC=C)c(C(=O)OCC=C)c1` the “activity change, negative = cytotoxicity” value was -0.285%. With `O=C(O)Cc1cccc(-c2cc(CCCCCCc3ccc(O[C@H]4O[C@H](CO)[C@@H](O)[C@H](O)[C@@H]4O)c(-c4cccc(CC(=O)O)c4)c3)ccc2O[C@H]2O[C@H](CO)[C@@H](O)[C@H](O)[C@@H]2O)c1` the activity change, negative = cytotoxicity was 1.29% [at 0.35 µM]. For `O=S(=O)(O)c1cc(O)ccc1O`, the “activity change, negative = cytotoxicity” value was 0.445%. With `CCCCC(C)C(=O)O` (stereo unspecified) the “activity change, negative = cytotoxicity” value was 1.2%. With `NS(=O)(=O)c1cc2c(cc1Cl)NC(CC1CCCC1)NS2(=O)=O` (stereo unspecified) the “activity change, negative = cytotoxicity” value was -0.264% [at 42.5 µM]. In the case of `CCCCCCCCCCCCCCCCCCN(C)C`, the “activity change, negative = cytotoxicity” value is reported as -4.27% [at 42.5 µM]. With `CC(=O)OCC(=O)[C@@]1(O)[C@H](OC(C)=O)C[C@H]2[C@@H]3CCC4=CC(=O)C=C[C@]4(C)[C@@]3(F)[C@@H](O)C[C@@]21C` the “activity change, negative = cytotoxicity” value was -0.661% [at 42.5 µM]. In the case of `C=CCOCC(O)CCl` (stereo unspecified), the “activity change, negative = cytotoxicity” value is reported as -0.277%. For `CCOC(=O)CCc1ccccc1`, the “activity change, negative = cytotoxicity” value was 0.981%. For `Nc1cc(C(=O)O)ccc1Cl`, the “activity change, negative = cytotoxicity” value was 0.109%. In the case of `c1ccccc1`, the “activity change, negative = cytotoxicity” value is reported as -1.33%. With `FC(F)(F)c1ccc(Cl)cc1Cl` the “activity change, negative = cytotoxicity” value was 1.38%. In the case of `CC(C)(C)c1ccc(C=O)cc1`, the “activity change, negative = cytotoxicity” value is reported as 1.19%. In the case of `O=C(O)c1ccccc1C(=O)OCc1ccccc1`, the “activity change, negative = cytotoxicity” value is reported as -1.29%. In the case of `COc1cc([N+](=O)[O-])ccc1N`, the Potency is reported as 34.4 µM (active). In the case of `C[C@@H]1C[C@H]2[C@@H]3C[C@H](F)C4=CC(=O)C=C[C@]4(C)[C@@]3(F)[C@@H](O)C[C@]2(C)[C@@]1(O)C(=O)CO`, the “activity change, negative = cytotoxicity” value is reported as 2.1% [at 42.5 µM]. For `O=S1(=O)CCCC1`, the “activity change, negative = cytotoxicity” value was 0.756%. With `O=c1[nH]c(=O)c2ccccc2o1` the “activity change, negative = cytotoxicity” value was 3.14% [at 42.5 µM].

Test: qHTS assay to identify small molecule agonists of the estrogen receptor beta (ER-beta) signaling pathway - cell viability counter screen (AID 1259380); further: nearly all actives have a fitted effect of over 30% in size
Conditions: ER-beta-bla HEK293T viability, CellTiter-Glo luminescence, 16 h; series mostly up to 92.4 µM; activity change, negative = cytotoxicity: at the top concentration
Summary of the method: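 Cells used were ER-beta-UAS-bla HEK293T in medium with 2% charcoal-stripped FBS. They were treated for 16 hr at 37C. Viability came from CellTiter-Glo luminescence.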
With `COc1ccc(NS(=O)(=O)c2ccc(N)cc2)nn1` the “activity change, negative = cytotoxicity” value was -0.191% [at 42.5 µM]. With `CC(C)CCO` the “activity change, negative = cytotoxicity” value was 0.291%. With `CCS(=O)(=O)CCn1c([N+](=O)[O-])cnc1C` the “activity change, negative = cytotoxicity” value was 2.47% [at 42.5 µM]. With `C=C[Si](C)(C)O[Si](C)(C)C=C` the “activity change, negative = cytotoxicity” value was 0.0176%. In the case of `Cc1ccccc1C(=O)N1CC/C(=N\OS(=O)(=O)O)c2ccc(Cl)cc21`, the “activity change, negative = cytotoxicity” value is reported as 0.53% [at 42.5 µM]. With `CCCCCCCC[Si](OCC)(OCC)OCC` the “activity change, negative = cytotoxicity” value was 1.47%. With `CNC(=O)C(c1ccccc1)c1ccccc1` the “activity change, negative = cytotoxicity” value was 5.96%. In the case of `CCCCCN(CCCOC)C(=O)C(CCC(=O)O)NC(=O)c1ccc(Cl)c(Cl)c1` (stereo unspecified), the “activity change, negative = cytotoxicity” value is reported as -2.02% [at 42.5 µM]. With `CCNC(=O)/C=C/c1cccc(Br)c1` the “activity change, negative = cytotoxicity” value was 0.27% [at 42.5 µM]. With `C[C@H](CCC(=O)NCC(=O)O)[C@H]1CC[C@H]2[C@@H]3[C@H](O)C[C@@H]4C[C@H](O)CC[C@]4(C)[C@H]3C[C@H](O)[C@]12C` the “activity change, negative = cytotoxicity” value was 6.85%. For `NC(Cc1c[nH]c2ccccc12)C(=O)O` (stereo unspecified), the “activity change, negative = cytotoxicity” value was -1.93% [at 42.5 µM]. In the case of `O=S(=O)(O)SSS(=O)(=O)O`, the “activity change, negative = cytotoxicity” value is reported as -1.08%. For `COC(=O)CCC(=O)O`, the “activity change, negative = cytotoxicity” value was -0.709%. In the case of `CC(C)COC(=O)COc1ccc(Cl)cc1Cl`, the “activity change, negative = cytotoxicity” value is reported as 3.18%. For `C=C(C)[C@@H]1CC[C@@H](C)C[C@@H]1O`, the “activity change, negative = cytotoxicity” value was 2.88%. `O=C(O)Cc1cccc(-c2cc(CCCCCCc3ccc(O[C@H]4O[C@H](CO)[C@@H](O)[C@H](O)[C@@H]4O)c(-c4cccc(CC(=O)O)c4)c3)ccc2O[C@H]2O[C@H](CO)[C@@H](O)[C@H](O)[C@@H]2O)c1` gave an activity change, negative = cytotoxicity of 7.37% [at 0.349 µM]. With `CCCCC(C)C(=O)O` (stereo unspecified) the “activity change, negative = cytotoxicity” value was 0.674%. For `CCCCCCCCCCCCCCCCCCN(C)C`, the “activity change, negative = cytotoxicity” value was 3.18% [at 42.5 µM]. In the case of `CC(=O)OCC(=O)[C@@]1(O)[C@H](OC(C)=O)C[C@H]2[C@@H]3CCC4=CC(=O)C=C[C@]4(C)[C@@]3(F)[C@@H](O)C[C@@]21C`, the “activity change, negative = cytotoxicity” value is reported as -3.43% [at 42.5 µM]. With `CCOC(=O)CCc1ccccc1` the “activity change, negative = cytotoxicity” value was 3.15%. In the case of `Nc1cc(C(=O)O)ccc1Cl`, the “activity change, negative = cytotoxicity” value is reported as 0.0718%. With `c1ccccc1` the “activity change, negative = cytotoxicity” value was 4.23%. With `FC(F)(F)c1ccc(Cl)cc1Cl` the “activity change, negative = cytotoxicity” value was 3.43%. For `CC(C)(C)c1ccc(C=O)cc1`, the “activity change, negative = cytotoxicity” value was 3.87%. For `O=C(O)c1ccccc1C(=O)OCc1ccccc1`, the “activity change, negative = cytotoxicity” value was 2.59%. With `COc1cc([N+](=O)[O-])ccc1N` the “activity change, negative = cytotoxicity” value was -4.66%. For `C[C@@H]1C[C@H]2[C@@H]3C[C@H](F)C4=CC(=O)C=C[C@]4(C)[C@@]3(F)[C@@H](O)C[C@]2(C)[C@@]1(O)C(=O)CO`, the “activity change, negative = cytotoxicity” value was -6.66% [at 42.5 µM]. For `O=c1[nH]c(=O)c2ccccc2o1`, the “activity change, negative = cytotoxicity” value was 3.78% [at 42.5 µM].
